Hit rate of the full screen: of about 2,100 compounds, about 1,100 (52%) were called active. About 27% were inconclusive and are not listed. So high a share suggests a set chosen from earlier hits. This is one part of the list. Unmarked numbers belong to inactive results. Calls follow the shape of the dose curve; as a rule, active = well fitted inhibition curve with a large enough effect; inconclusive = small, poorly fitted or top-dose-only effect; inactive = no such curve, though single readings can be large or run the other way.
Potency is read from the fitted curve at half-maximal effect.

Sequence of DNA dC->dU-editing enzyme APOBEC-3G (Homo sapiens) (Q9HC16 whole entry, looked up): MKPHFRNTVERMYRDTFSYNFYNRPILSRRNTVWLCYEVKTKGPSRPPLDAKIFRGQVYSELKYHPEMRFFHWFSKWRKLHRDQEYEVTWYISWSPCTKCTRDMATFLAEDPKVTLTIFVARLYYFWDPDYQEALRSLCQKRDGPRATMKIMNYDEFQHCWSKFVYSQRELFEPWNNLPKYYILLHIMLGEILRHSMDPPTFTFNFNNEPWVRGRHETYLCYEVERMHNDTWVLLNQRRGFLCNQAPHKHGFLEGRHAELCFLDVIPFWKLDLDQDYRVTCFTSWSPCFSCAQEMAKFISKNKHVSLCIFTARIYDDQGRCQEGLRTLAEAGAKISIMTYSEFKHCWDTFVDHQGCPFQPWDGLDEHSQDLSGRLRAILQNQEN

This test addresses DNA dC->dU-editing enzyme APOBEC-3G (Homo sapiens) (UniProt Q9HC16). Nature of the test: qHTS for inhibitors of Vif-A3G interactions: Cherry picks counterscreen.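 Also: hits raise yellow fluorescence by blocking Vif-driven A3G-eYFP degradation; nearly all actives have a fitted effect of over 70% in size.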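 As to max response: max response given as percent of control signal.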 As to conditions: HeLa A3G-eYFP + Vif (tagged APOBEC3G with the HIV-1 protein that degrades it), eYFP fluorescence, 24 h. The method, boiled down:
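HeLa cells stably expressing A3G-eYFP and Vif were treated for 24 h at 37 deg C with compounds at several concentrations; yellow fluorescence (Ex 488 nm, Em 500-530 nm) read by Acumen Explorer, MG132 as positive control.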
On the technique in general: Quantitative high-throughput screening tests each substance at several concentrations.
On to `Cc1cccc(CN2C(=O)N/C(=C/c3ccc(C)s3)C2=O)c1`, for which the Potency is 6.27 µM (active).
With `Cn1c(=O)[nH]c(=O)c2c1nc(Br)n2Cc1cccc(Br)c1`, the Potency was 7.04 µM (active).
Regarding `Cc1ccc(C(=O)c2cc([N+](=O)[O-])ccc2N2CCN(C)CC2)cc1`, the Potency was 7.04 µM (active).
The same measure, in the same setting: the same measure for `O=C(c1[nH]c(C(F)(F)F)nc1-c1ccccc1)N1CCN(c2ccccc2)CC1`: 3.53 µM (active).
In the case of `CCOC(=O)c1sc(NC(=S)NC(=O)c2ccco2)nc1C`, the max response is -15.3%.
On to `CN(C)CCCNc1cc(N2CCN(C3CCCCC3)CC2)c2noc3c2c1C(=O)c1ccccc1-3`, for which the Potency is 1.84 µM (active).
As for `Cc1ccc(C(=O)c2cc([N+](=O)[O-])ccc2N2CCOCC2)cc1C`, the Potency was 0.994 µM (active).
For the compound `COC(=O)c1sc(N)c(C(=O)OC)c1COC(=O)c1c(C)noc1C`, the Potency is 4.98 µM (active).
Still for that read-out and setting: the same measure for `CCN1C(=S)SC(=O)C1=C1C=C(C)N(Cc2ccco2)C(C)=C1`: 15.8 µM (active).
Same read-out and setting: the same measure for `CCN1C/C(=C\c2cccc([N+](=O)[O-])c2)C(=O)/C(=C/c2cccc([N+](=O)[O-])c2)C1`: 11.2 µM (active).
Regarding `Nc1cccc(CCc2nc3cc4ccccc4cc3[nH]2)c1`, the Potency is 4.98 µM (active).
On the same count and under the same terms, the same measure for `C=CCn1c(SCc2c(C)noc2C)nc2cc(C(=O)O)ccc2c1=O`: 17.7 µM (active); for `COc1cc(S(=O)(=O)Nc2ccccc2N2CCCCC2)ccc1NC(C)=O`: 2.23 µM (active).
Take `CCN(CC)c1ccc2cc(-c3nc4sc5c(c4c(=O)[nH]3)CCC(C(C)(C)C)C5)c(=O)oc2c1` (centres undefined): the max response was 48%.
For `CCOC(=O)c1ccc(NC(=O)CSc2nc(-c3ccc(F)cc3)cc(C(F)(F)F)c2C#N)cc1`, the Potency was 9.2 µM (active).
On the same count and under the same terms, with `COc1ccc2c(c1)/C(=C/c1cc(OC)c(OC)c(OC)c1)C(=O)N2` the figure was 3.53 µM (active).
Still for that read-out and setting: the same measure for `Cc1c(C(=O)OC2CCCCC2)[nH]c2c1C(=O)CC(c1ccccc1Cl)C2` (centres undefined): 9.2 µM (active); for `CCCN1C(=O)/C(=C\C=C2\N(CC)c3ccccc3C2(C)C)SC1=S`: 2.06 µM (active); for `CC(=O)c1cccc(-c2ccnc3c2CC(C(=O)NCC2CCOCC2)O3)c1` (centres undefined): 5.59 µM (active).
As for `N#C/C(=C\c1ccccc1[N+](=O)[O-])C(=O)NCc1ccccc1`, the max response was 2.31%.
Take `c1cc(SC2CCCCC2)cc(-c2nc3cnccn3c2NC2CCCCC2)c1`: the max response is 17.4%.
For `NC(=S)N/N=C/c1cccc(O)c1O`, the max response is 3.32%.
Regarding `Cc1cc(N2CCCC2)ccc1/C=C1/C(=O)N(C)C(=S)N1C`, the max response was 40%.
On to `Cc1nc2c3cc(F)ccc3n(Cc3ccccc3)c2s1`, for which the Potency was 7.04 µM (active).
For `O=C(CCc1ccccc1)Nc1ccc(Cl)cn1`, the Potency was 7.9 µM (active).
Same read-out and setting: with `Cc1cccc(Cn2c(=O)n(CCCC(=O)NCc3ccco3)c(=O)c3ccccc32)c1` the figure was 14 µM (active).
On the same count and under the same terms, the same measure for `CCN(CC)c1ccc(/C=C/c2ccncc2)cc1`: 4.61 µM (active).
Take `CC1(C)Cc2nc3sc4c(=O)n(CC(=O)NCc5ccccc5)cnc4c3cc2CO1`: the Potency is 3.96 µM (active).
As to `COc1cnc(-c2ccccn2)nc1Oc1ccc(F)cc1F`, the max response was -4.73%.
Take `Cc1ccc2nc(/C(C#N)=C/c3ccc(-c4ccccc4C(=O)O)o3)[nH]c2c1`: the max response was 43.5%.
Same read-out and setting: with `C[C@@H]1O[C@@H](O[C@@H]2C(=O)c3c(O)cc(O)cc3O[C@H]2c2ccc(O)c(O)c2)[C@H](O)[C@H](O)[C@H]1O` the figure was -0.692%.
`Nc1c(C(=O)c2ccccc2)sc2nsc(SCCN3CCCC3)c12`: the Potency was 14 µM (active).
With `FC(F)(F)c1ccccc1NC(=S)NN=C1CCCCCC1`, the max response is 19.2%.
Consider `COc1cccc(Cn2c(-c3nonc3NC(C)=O)nc3ccccc32)c1`, for which the Potency was 11.6 µM (active).
Same read-out and setting: with `CSc1nsc(/C=C/Nc2ccc(C)cc2)c1C#N` the figure was 15.8 µM (active); with `COc1cc(/C=C2/SC(=S)N(CC3CCCO3)C2=O)ccc1O` (centres undefined), 16.4 µM (active); with `CC(=O)Nc1ccc(CC(=O)NCCC(c2ccccc2)c2ccccc2)cc1`, 15.8 µM (active).
The same measure, in the same setting: the same measure for `Cc1nc2c3cc(F)ccc3n(Cc3ccccc3F)c2s1`: 14 µM (active).
Turning to `Cc1cccc(/C=C/C(=O)c2ccc([N+](=O)[O-])o2)c1`, the max response is -131%.
Regarding `CC(=O)c1ccc(-c2ccc(C(=O)Nc3nc(-c4ccccn4)cs3)o2)cc1`, the Potency was 12.5 µM (active).
The same measure, in the same setting: with `CC[N+](C)(C)c1ccc(/C=C/c2ccncc2)cc1` the figure was 16.4 µM (active).
For `CN(C)CCN(C(=O)/C=C/c1cccs1)c1nc2c(F)cc(F)cc2s1`, the max response was -22.8%.
In the case of `CCN(CC)c1ccc2c(c1)OC(N)=C(C#N)C2c1cccnc1` (centres undefined), the Potency is 15.8 µM (active).
On the same count and under the same terms, the same measure for `CCN(CC)C(=O)Cn1c(C)c(/C=C/c2cc[n+](C)cc2)c2ccccc21`: 15.8 µM (active).
Turning to `CCOC(=O)/C=c1\s/c(=C\c2c(OC)ccc3ccccc23)c(=O)n1CC(=O)NCC1CCCO1` (centres undefined), the Potency is 14.6 µM (active).
As to `CNCC(O)Cn1c2c(c3ccccc31)CCCC2` (centres undefined), the max response is 20.6%.
For the compound `COc1ccc(C(=O)NC(=S)NCc2cccnc2)cc1Cl`, the max response is -0.724%.
Turning to `Cc1ccc(-c2cc(C(=O)N/N=C/c3c[nH]c4ccccc34)[nH]n2)cc1`, the Potency was 4.98 µM (active).
For `O=[N+]([O-])c1ccc(N/N=C/c2c[nH]c3ccccc23)c(S(=O)(=O)Nc2ccc(Cl)cc2)c1`, the Potency is 23.1 µM (active).
Regarding `CCOC(=O)c1[nH]c(C)c(C(=O)Nc2ccccc2C)c1C`, the Potency is 6.27 µM (active).
On the same count and under the same terms, with `COc1ccc(CN2C(=O)C(C)Nc3ncnc(N4CCc5ccccc5C4)c32)cc1` (centres undefined) the figure was 3.53 µM (active).
On the same count and under the same terms, with `C[C@H](O)[C@@H]1CN2CCc3c([nH]c4ccccc34)[C@@H]2C[C@@H]1N(C)C(=O)c1ccco1` the figure was 12.5 µM (active); with `COc1cc(OC)cc(C(=O)N/N=C/c2ccc(OC)c(COc3ccc4ccccc4c3)c2)c1`, 15.8 µM (active).
Consider `CC(C)c1ccc(C(=O)NCCCNC(=O)c2cnccn2)cc1`, for which the max response was 10.5%.
For `CN(C)c1ccc(/C=C2\SC(=S)N(Nc3ncc(C(F)(F)F)cc3Cl)C2=O)cc1`, the Potency was 5.17 µM (active).
Still for that read-out and setting: the same measure for `O=C1S/C(=C\c2ccc(N3CCOCC3)o2)C(=O)N1c1ccccc1`: 1.98 µM (active).
On to `Cc1ccc2nc3c(cc(S(=O)(=O)c4ccccc4)c(=N)n3Cc3ccco3)c(=O)n2c1`, for which the max response was 17.8%.
Consider `CCN1CCc2nc3sc(C(=O)c4ccccc4)c(N)c3cc2C1`, for which the Potency is 18.4 µM (active).
On to `O=c1c[n+]([O-])c2ccccc2n1OCc1c(F)cccc1F`, for which the Potency was 19.8 µM (active).
Same read-out and setting: the same measure for `Cc1cc(NC(=O)/C(C#N)=C/c2ccc(-c3ccc(SC(F)F)cc3)o2)n(-c2ccccc2)n1`: 4.61 µM (active); for `Cc1c2ccccc2nc2c(F)c(NC(C)C)c(F)c(F)c12`: 8.2 µM (active).
Still for that read-out and setting: with `O=C(c1[nH]c(C(F)(F)F)nc1-c1ccccc1)N1CCN(c2cccc(C(F)(F)F)n2)CC1` the figure was 6.27 µM (active); with `O=C(Nc1ccccc1OC(=O)c1ccccc1)c1ccccc1`, 17.7 µM (active).
Same read-out and setting: with `Nc1c(N(CCC2=CCCCC2)C(=O)c2ccc([N+](=O)[O-])o2)c(=O)[nH]c(=O)n1Cc1ccccc1` the figure was 13 µM (active); with `Cc1ccc(-c2cc(NC=O)c3ncc(-c4cnn(C)c4)n3c2)cc1`, 3.14 µM (active).
Take `Cc1ccc2nc(C)c(C(=O)NN=C3CCCCCC3)n2c1`: the max response was -10.3%.
Take `O=[N+]([O-])c1ccc(N/N=C/c2sc(N3CCOCC3)nc2-c2ccccc2)c(S(=O)(=O)Nc2ccccc2Cl)c1`: the Potency was 2.91 µM (active).
Turning to `CCOC(=O)c1c(-c2ccc(C)cc2)csc1NC(=O)/C(C#N)=C/c1ccc(O)c(OC)c1`, the max response was 57.5%.
Consider `CCOc1cc(/C=C(/C#N)C(=O)Nc2ccc(O)cc2)cc(Br)c1O`, for which the Potency is 17.7 µM (active).
As for `CC(C)OC(=O)c1ccc(NCc2cc(O)ccc2O)cc1Cl`, the max response was -19.4%.
Regarding `Cc1ccc(/C=N/NC(=O)c2cc(C)oc2C)cc1`, the Potency is 9.94 µM (active).
On the same count and under the same terms, with `O=C(Cc1ccccc1)NCc1ccc(-n2cccc2)cc1` the figure was 1.4 µM (active).
Take `CCN1/C(=C/C=C2/SC(=Nc3cccc4ncccc34)N(C)C2=O)Sc2ccccc21`: the Potency was 4.11 µM (active).
For `CC(C)CCNC(=O)c1ccc2c(c1)NC(=O)C(CS(=O)(=O)Cc1cccc(Br)c1)N2` (centres undefined), the max response is 2.76%.
On the same count and under the same terms, with `CC1CCN(C(=O)C(C)Sc2nc(-c3ccccc3)cc(C(F)(F)F)n2)CC1` (centres undefined) the figure was 2.38%.
With `Cc1cc(NC(=O)NC(=O)c2ccccc2NC(=O)C(C)N)ccc1Oc1ncc(Br)cn1` (centres undefined), the Potency is 0.444 µM (active).
For the compound `Cc1cccc(C)c1OCC(=O)N/N=C/c1ccc2c(c1)OCO2`, the Potency is 6.27 µM (active).
On the same count and under the same terms, the same measure for `Cn1cc(/C=C/c2ccc3ccccc3n2)c2ccccc21`: 13 µM (active).
On to `CCOc1ccccc1Oc1nc(C)nc2c1oc1ccccc12`, for which the Potency is 2.91 µM (active).
Same read-out and setting: the same measure for `Cc1ccc(Nc2nc(Cl)c(C=O)s2)cc1Cl`: 13 µM (active); for `O=C(NCc1ccccc1Cl)c1cccc2c1C(=O)c1ccc(-c3ccc(OC(F)(F)F)cc3)cc1S2(=O)=O`: 18.4 µM (active).
In the case of `O=C1S/C(=C/c2ccc(N3CCOCC3)o2)C(=O)N1Cc1c(F)cccc1Cl`, the Potency is 2.8 µM (active).
Still for that read-out and setting: the same measure for `COc1ccc(-c2n[nH]c3c2CN(C(=O)c2ccc(OC)c(OC)c2)CC3)cc1`: 9.94 µM (active); for `C=CCN1C=CC(=CC=C(C#N)C#N)C=C1`: 12.5 µM (active).
Turning to `O=C(CN1c2ccccc2Sc2ccccc21)NNC(=O)Nc1cccc(Cl)c1`, the max response was -25.9%.
Regarding `CC(=O)Nc1ccc(-c2ccnc3c2CC(C(=O)Nc2cccc(N(C)C)c2)O3)cc1` (centres undefined), the Potency was 9.94 µM (active).
For the compound `CC(C)CC[n+]1ccccc1/C=C/c1ccc(N(C)C)cc1`, the Potency was 16.4 µM (active).
Still for that read-out and setting: the same measure for `COc1ccc(-c2coc3cc4oc(=O)cc(-c5ccccc5)c4cc23)cc1F`: 2.23 µM (active).
As to `CC(C)OC(=O)c1c2c(n3ccccc13)C(=O)c1ccccc1C2=O`, the Potency was 2.59 µM (active).
